Assay results from PubChem BioAssay (NCI).
This is part of a sample that, as a whole, favours compounds with a hit. Of some 83,000 tested, about 20% had one in any assay.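 Cell lines were cultured in 96-well plates, exposed to a single compound concentration, and assessed for percent growth 48 hours later.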 A number with no mark means an inactive call. Calls of active or inactive are those of the source. The calls were made as follows: active = growth percent below 10; inactive = the rest.

Experiments:
Assay in all cases: NCI-60 one-dose screen, 48 h (100 = growth as untreated, 0 = no growth, -100 = all killed)
Conditions in all cases: 10 µM unless noted
T-47D breast = system: T-47D breast
BT-549 breast = system: BT-549 breast
MDA-MB-435 melanoma = system: MDA-MB-435 melanoma
SW-620 colon = system: SW-620 colon
MCF7 breast = system: MCF7 breast
HCT-116 colon = system: HCT-116 colon
HCC-2998 colon = system: HCC-2998 colon
KM12 colon = system: KM12 colon

## COc1ccc2c(c1)OC13Oc4cc(OC)ccc4C=C1CCCC3=C2
T-47D breast
  growth: 44.7%
BT-549 breast
  growth: 35%
MDA-MB-435 melanoma
  growth: -10.4% (active)
SW-620 colon
  growth: 16.6%
MCF7 breast
  growth: 8.63% (active)
HCT-116 colon
  growth: 20%
HCC-2998 colon
  growth: 57.9%
KM12 colon
  growth: -5.69% (active)

## CCOC(=O)Oc1c(OC)cc(C(=O)O[C@@H]2C[C@@H]3CN4CCc5c([nH]c6cc(OC)ccc56)[C@H]4C[C@@H]3[C@H](C(=O)OC)[C@H]2OC)cc1OC
T-47D breast
  growth: 38.6%
BT-549 breast
  growth: 77.5%
MDA-MB-435 melanoma
  growth: 70.9%
SW-620 colon
  growth: 48.4%
MCF7 breast
  growth: 83.8%
HCT-116 colon
  growth: 1.57% (active)
HCC-2998 colon
  growth: 68.7%
KM12 colon
  growth: 39.8%

## c1ccc(N2N=C(c3cccc(Nc4ccncc4)c3)CC2c2ccc3c(c2)OCO3)cc1 (centres undefined)
T-47D breast
  growth: 48.5%
BT-549 breast
  growth: 80%
MDA-MB-435 melanoma
  growth: -73.2% (active)
SW-620 colon
  growth: -53.6% (active)
MCF7 breast
  growth: 2.01% (active)
HCT-116 colon
  growth: 63.3%
HCC-2998 colon
  growth: 0.363% (active)
KM12 colon
  growth: 8.25% (active)

## C=CCn1c(SCC(=O)Nc2ccc(C(=O)/C=C/c3cc(OC)c(OC)c(OC)c3)cc2)nnc1-c1cc(OC)c(OC)c(OC)c1
T-47D breast
  growth: 60.7%
BT-549 breast
  growth: 52.3%
MDA-MB-435 melanoma
  growth: 3.79% (active)
SW-620 colon
  growth: -9.49% (active)
MCF7 breast
  growth: 7.87% (active)
HCT-116 colon
  growth: -70.9% (active)
HCC-2998 colon
  growth: 20.2%
KM12 colon
  growth: 1.11% (active)

## COc1cc2nc(Cc3ccc(C)cc3)[nH]c(=O)c2cc1OC
T-47D breast
  growth: 107%
BT-549 breast
  growth: 229%
MDA-MB-435 melanoma
  growth: 119%
SW-620 colon
  growth: 101%
MCF7 breast
  growth: 104%
HCT-116 colon
  growth: 117%
HCC-2998 colon
  growth: 106%
KM12 colon
  growth: 109%

## O=C(Nc1ccc2cc3ccc(NC(=O)N4CCCCCC4)cc3nc2c1)N1CCCCCC1
T-47D breast
  growth: -30% (active)
BT-549 breast
  growth: -66.6% (active)
MDA-MB-435 melanoma
  growth: -82.4% (active)
SW-620 colon
  growth: -56.3% (active)
MCF7 breast
  growth: -45.9% (active)
HCT-116 colon
  growth: -53.1% (active)
HCC-2998 colon
  growth: -63.7% (active)
KM12 colon
  growth: -65.9% (active)

## CNC(=O)Nc1ccc(-c2nc(N3CCOCC3)nc3c2cnn3C2CCOCC2)cc1
T-47D breast
  growth: -15.6% (active)
BT-549 breast
  growth: -15.4% (active)
MDA-MB-435 melanoma
  growth: -26.6% (active)
SW-620 colon
  growth: 12%
MCF7 breast
  growth: 1.06% (active)
HCT-116 colon
  growth: 12.7%
HCC-2998 colon
  growth: 13.5%
KM12 colon
  growth: 12.8%

## COc1ccc(-c2c(-c3ccccc3)noc2N)cc1OC
T-47D breast
  growth: 99.6%
BT-549 breast
  growth: 105%
MDA-MB-435 melanoma
  growth: 91%
SW-620 colon
  growth: 118%
MCF7 breast
  growth: 91.2%
HCT-116 colon
  growth: 100%
HCC-2998 colon
  growth: 110%
KM12 colon
  growth: 94.7%

## O=C(/C=C/c1ccc[nH]1)c1ccc(-n2ccc(C(F)(F)F)n2)cc1
T-47D breast
  growth: 94.7%
BT-549 breast
  growth: -45.3% (active)
MDA-MB-435 melanoma
  growth: 99.5%
SW-620 colon
  growth: 102%
MCF7 breast
  growth: 72.2%
HCT-116 colon
  growth: 87.3%
HCC-2998 colon
  growth: 54.7%
KM12 colon
  growth: 1.59% (active)

## c1ccc(-c2nnc(Nc3ccc4c(c3)OCCO4)o2)c(NCc2ccncc2)c1
T-47D breast
  growth: 52.7%
BT-549 breast
  growth: -15.1% (active)
MDA-MB-435 melanoma
  growth: -34.6% (active)
SW-620 colon
  growth: 27.9%
MCF7 breast
  growth: 20%
HCT-116 colon
  growth: 4.92% (active)
HCC-2998 colon
  growth: -22.3% (active)
KM12 colon
  growth: -38.3% (active)

## COc1cc(C2NC(c3cc(OC)c(OC)c(OC)c3)C(C#N)(C#N)C2(C#N)C#N)cc(OC)c1OC (centres undefined)
T-47D breast
  growth: 96.4%
BT-549 breast
  growth: 101%
MDA-MB-435 melanoma
  growth: 101%
SW-620 colon
  growth: 95.8%
MCF7 breast
  growth: 95.5%
HCT-116 colon
  growth: 91.1%
HCC-2998 colon
  growth: 98.7%
KM12 colon
  growth: 99.5%

## O=C1Nc2c(ccc(Cl)c2Cl)/C1=C/c1ccc([N+](=O)[O-])cc1
T-47D breast
  growth: 85.3%
BT-549 breast
  growth: 87.4%
MDA-MB-435 melanoma
  growth: 93%
SW-620 colon
  growth: 100%
MCF7 breast
  growth: 90.4%
HCT-116 colon
  growth: 76.9%
HCC-2998 colon
  growth: 108%
KM12 colon
  growth: 110%

## Nc1ncc(C#Cc2cncc(NC(=O)c3cccc(C(F)(F)F)c3)c2)c2cccnc12
T-47D breast
  growth: 76.3%
BT-549 breast
  growth: 63.1%
MDA-MB-435 melanoma
  growth: 22.9%
SW-620 colon
  growth: 49.3%
MCF7 breast
  growth: 4.41% (active)
HCT-116 colon
  growth: 21.8%
HCC-2998 colon
  growth: 47.1%
KM12 colon
  growth: 19%

## Nc1nc(N)nc(NCc2ccccc2)n1
T-47D breast
  growth: 98.2%
BT-549 breast
  growth: 106%
MDA-MB-435 melanoma
  growth: 112%
SW-620 colon
  growth: 112%
MCF7 breast
  growth: 95.8%
HCT-116 colon
  growth: 106%
HCC-2998 colon
  growth: 94.7%
KM12 colon
  growth: 104%

## FCc1nc2nc(Cl)c(Cl)nc2[nH]1
T-47D breast
  growth: 101%
BT-549 breast
  growth: 104%
MDA-MB-435 melanoma
  growth: 107%
SW-620 colon
  growth: 103%
MCF7 breast
  growth: 96.5%
HCT-116 colon
  growth: 101%
HCC-2998 colon
  growth: 104%
KM12 colon
  growth: 104%

## O=C1c2cccnc2C(=O)c2nc3cc(N4CCN(C5CC5)CC4)ccc3nc21
T-47D breast
  growth: 22.5%
BT-549 breast
  growth: -93.7% (active)
MDA-MB-435 melanoma
  growth: -87.4% (active)
SW-620 colon
  growth: -37.8% (active)
MCF7 breast
  growth: -56.1% (active)
HCT-116 colon
  growth: 0.851% (active)
HCC-2998 colon
  growth: -80.8% (active)
KM12 colon
  growth: 9.27% (active)

## O=C(O)C(/C=C/c1ccco1)=N\Nc1nc(-c2ccc(Cl)cc2)cs1
T-47D breast
  growth: 66.6%
BT-549 breast
  growth: 63.8%
MDA-MB-435 melanoma
  growth: 45.7%
SW-620 colon
  growth: 71.5%
MCF7 breast
  growth: 71.9%
HCT-116 colon
  growth: 26.3%
HCC-2998 colon
  growth: 49%
KM12 colon
  growth: 62.2%

## O=C(O)c1cn(C2CC2)c2cc(N3CCN(C(=O)C[n+]4cccc5ccccc54)CC3)c(F)cc2c1=O
T-47D breast
  growth: 74%
BT-549 breast
  growth: 75.8%
MDA-MB-435 melanoma
  growth: 59.5%
SW-620 colon
  growth: -17.2% (active)
MCF7 breast
  growth: 45.2%
HCT-116 colon
  growth: 23.7%
HCC-2998 colon
  growth: 106%
KM12 colon
  growth: 92.3%

## [2H]C1([2H])NC([2H])([2H])C([2H])([2H])N(c2ccc(Nc3ncc4cc(C(=O)N(C)C)n(C5CCCC5)c4n3)nc2)C1([2H])[2H]
T-47D breast
  growth: 68%
BT-549 breast
  growth: 92.9%
MDA-MB-435 melanoma
  growth: 68.7%
SW-620 colon
  growth: 42.2%
MCF7 breast
  growth: 45%
HCT-116 colon
  growth: 55.3%
HCC-2998 colon
  growth: 89.9%
KM12 colon
  growth: 54.5%

## COc1ccc(-c2nc(N/N=C/c3cccc(Br)c3)nc(N3CCOCC3)c2C#N)cc1
T-47D breast
  growth: 77%
BT-549 breast
  growth: 100%
MDA-MB-435 melanoma
  growth: 87.9%
SW-620 colon
  growth: 14%
MCF7 breast
  growth: 59.3%
HCT-116 colon
  growth: 32.9%
HCC-2998 colon
  growth: 75.4%
KM12 colon
  growth: 44.2%

## COc1ccc(C(=O)c2cc3c(N)c(C(=O)Nc4cccc(Cl)c4C)sc3nc2C)cc1
T-47D breast
  growth: 40.9%
BT-549 breast
  growth: 36.9%
MDA-MB-435 melanoma
  growth: -6.97% (active)
SW-620 colon
  growth: 23.2%
MCF7 breast
  growth: 19.4%
HCT-116 colon
  growth: 7.35% (active)
HCC-2998 colon
  growth: 17.1%
KM12 colon
  growth: 10.6%

## CCc1nc(C)cn1C(=O)OCc1nc2nc(Cl)nc(N3CCOCC3)c2[nH]1
T-47D breast
  growth: -47.9% (active)
BT-549 breast
  growth: -18.8% (active)
MDA-MB-435 melanoma
  growth: -73.6% (active)
SW-620 colon
  growth: -47.9% (active)
MCF7 breast
  growth: -22.4% (active)
HCT-116 colon
  growth: -71.5% (active)
HCC-2998 colon
  growth: 26.5%
KM12 colon
  growth: 20.8%

## NNC(=O)/C(=C\c1ccc([N+](=O)[O-])cc1)CC(=O)c1ccc(Cl)c(Cl)c1
T-47D breast
  growth: 77.1%
BT-549 breast
  growth: 110%
MDA-MB-435 melanoma
  growth: 96.9%
SW-620 colon
  growth: 86%
MCF7 breast
  growth: 73.8%
HCT-116 colon
  growth: 88.9%
HCC-2998 colon
  growth: 93.5%
KM12 colon
  growth: 95.2%

## CC(C)(C)OC(=O)N1C/C(=C\c2ccoc2)C(=O)/C(=C/c2ccoc2)C1
T-47D breast
  growth: 82.4%
BT-549 breast
  growth: 102%
MDA-MB-435 melanoma
  growth: 98.2%
SW-620 colon
  growth: 56.8%
MCF7 breast
  growth: 20.5%
HCT-116 colon
  growth: 21.7%
HCC-2998 colon
  growth: 98.9%
KM12 colon
  growth: 88.8%

## O=c1nc2n(nc1/C=C/c1ccco1)CC(c1ccc(Cl)cc1)=NN2
T-47D breast
  growth: 49.7%
BT-549 breast
  growth: 84.1%
MDA-MB-435 melanoma
  growth: 110%
SW-620 colon
  growth: 102%
MCF7 breast
  growth: 22.2%
HCT-116 colon
  growth: 99%
HCC-2998 colon
  growth: 110%
KM12 colon
  growth: 115%

## COc1ccccc1/C=C1\COc2ccc(-c3ccccc3)cc2C1=O
T-47D breast
  growth: 14%
BT-549 breast
  growth: 12%
MDA-MB-435 melanoma
  growth: -45% (active)
SW-620 colon
  growth: 16.8%
MCF7 breast
  growth: -9.07% (active)
HCT-116 colon
  growth: 5.64% (active)
HCC-2998 colon
  growth: 51.6%
KM12 colon
  growth: -32% (active)

## c1ccc2c(-c3c4ccsc4cc4[nH]c5ccccc5c34)c[nH]c2c1
T-47D breast
  growth: 26.3%
BT-549 breast
  growth: 33.9%
MDA-MB-435 melanoma
  growth: 1.93% (active)
SW-620 colon
  growth: 25.4%
MCF7 breast
  growth: 15%
HCT-116 colon
  growth: 17.5%
HCC-2998 colon
  growth: 65.6%
KM12 colon
  growth: 14.9%

## N/C(=N\N=C\c1cc2ccccc2[nH]1)N/N=C/c1cc2ccccc2[nH]1
T-47D breast
  growth: 88.8%
BT-549 breast
  growth: 98.7%
MDA-MB-435 melanoma
  growth: 104%
SW-620 colon
  growth: 101%
MCF7 breast
  growth: 69.8%
HCT-116 colon
  growth: 86.8%
HCC-2998 colon
  growth: 99.6%
KM12 colon
  growth: 97.6%
